Hits are enriched below; roughly 10% of the tested compounds scored in any of these assays.
GPT2 inhibitor – Primary qHTS assay for inhibitors of Glutamate pyruvate transaminase 2 (GPT2) | Recombinant GPT2, coupled pyruvate oxidase/HRP Amplex Red fluorescence | Potency, µM (highest dose often 57.7 µM), without a hit: at the top dose activity change, negative = inhibition, most hits filed as inhibitors | 0.25% of 100,000 active; also: nearly all actives have a fitted effect of over 60% in size
Target sequence (Q8TD30 whole entry, looked up): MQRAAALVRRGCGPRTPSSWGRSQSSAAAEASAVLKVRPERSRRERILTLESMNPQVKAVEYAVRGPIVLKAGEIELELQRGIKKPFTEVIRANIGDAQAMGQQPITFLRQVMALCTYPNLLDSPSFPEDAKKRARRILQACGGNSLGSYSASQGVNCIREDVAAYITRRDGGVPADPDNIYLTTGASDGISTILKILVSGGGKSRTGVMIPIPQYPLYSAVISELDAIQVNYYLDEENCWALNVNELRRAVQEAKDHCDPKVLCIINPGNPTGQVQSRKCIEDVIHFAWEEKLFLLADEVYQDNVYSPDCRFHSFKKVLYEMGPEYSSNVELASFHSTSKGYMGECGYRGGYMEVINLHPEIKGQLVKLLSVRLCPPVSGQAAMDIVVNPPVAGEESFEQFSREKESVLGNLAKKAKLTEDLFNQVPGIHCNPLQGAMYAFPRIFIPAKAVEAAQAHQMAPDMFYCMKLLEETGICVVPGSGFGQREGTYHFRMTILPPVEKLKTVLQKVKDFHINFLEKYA
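Inhibition is scored from Amplex Red fluorescence generated when pyruvate oxidase and HRP act on pyruvate released by GPT2. Reactions contain 10ng/uL enzyme, 250uM a-KG and 2mM L-alanine and run 30 min at room temperature.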
Luciferase inh – Firefly luciferase inhibition profiling of diverse chemical library using quantitative high-throughput screening; Luciferin 4-monooxygenase (Photinus pyralis), P08659; purified P. pyralis luciferase, luminescence, biochemical; Potency, µM (titrated, usually from 115 µM), actives largely listed as inhibitors; 2.5% of 76,000 active; AID 1347043, 2019; also: nearly all actives have a fitted effect of over 65% in size
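Biochemical qHTS: compound (6-point titration) added to 10uM D-luciferin plus 10uM ATP in Tris acetate pH 7.5 buffer with Mg, Tween-20 and BSA, then purified enzyme at 10nM; light output imaged.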
3T3 cytotox – Cytotoxic Profiling in NIH 3T3 Cell Line of Diverse Libraries Using Quantitative High-Throughput Screening | NIH 3T3 viability, CellTiter-Glo ATP luminescence, 48-72 h | Potency, µM (highest dose often 96.7 µM), for inactives: top-dose activity change, negative = cytotoxicity, most hits filed as inhibitors | 4.3% of 94,000 active | AID 1345082, 2018; also: nearly all actives have a fitted effect of over 55% in size
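Cytotoxicity was measured by CellTiter-Glo ATP luminescence after 48 or 72 h compound exposure at 37 °C. Mouse NIH 3T3 fibroblasts were seeded at 400 cells/well and dosed by 23 nL pin transfer.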
hNpr1 antagonist – Natriuretic polypeptide receptor (hNpr1) antagonism - Primary qHTS | Potency, µM (highest dose often 46.3 µM), for inactives: at the highest dose activity change, negative = inhibition, hits mostly inhibitors | HEK293 hNpr1 GloSensor cGMP, ANP-stimulated luminescence | 1.6% of 76,000 active | Atrial natriuretic peptide receptor 1 (Homo sapiens), P16066 | AID 1347048, 2019; calls by dose curve; also: nearly all actives have a fitted effect of over 60% in size
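HEK293 cells stably expressing human Npr1 and cGMP GloSensor pGS-40F, loaded 2 h with 2% GloSensor reagent, given compound 30 min at room temperature. Luminescence read before and 20 min after 0.1 nM hNppA.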
HEK293 tox – Cytotoxic Profiling in HEK 293 Cell Line of Diverse Libraries Using Quantitative High-Throughput Screening | HEK 293 viability, ATP luminescence (CellTiter-Glo), 48-72 h | Potency, µM (series often up to 115 µM), for inactives: at the top dose activity change, negative = cytotoxicity, most hits filed as inhibitors | 6.6% of 94,000 active | AID 1345083, 2018; also: nearly all actives have a fitted effect of over 60% in size
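qHTS cytotoxicity; HEK 293, 250 cells/well; compound pinned; 48 or 72 hr, 37 degree Celsius, 5% CO2, 95% humidity; CellTiter-Glo, 10 min RT; luminescence (ATP).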
* = called active by the depositor; [ ] = another dose, or the depositor's remark. Unless noted, calls follow the shape of the dose curve; as a rule, active = well fitted curve in the direction sought with a large enough effect; inconclusive = small, poorly fitted or top-dose-only effect, or another doubt; inactive = no such curve, though single readings can be large; an effect the other way counts as inactive or inconclusive. % is scaled to controls: 0 for no effect and ±100 for the full control effect; potency is read from the fitted curve at half-maximal effect.

Results for COC(=O)CNC(=O)C1CCCN1Cc1ccc(-c2cncnc2)cc1 (centres undefined) ?
GPT2 inhibitor: 4%; 3T3 cytotox: inconclusive; HEK293 tox: -13%

How did COc1ccc(CNC(=O)N2CCCC(Cc3nncn3C(C)C)C2)cc1 (centres undefined) do in these assays?
GPT2 inhibitor: inactive; Luciferase inh: inactive; 3T3 cytotox: inactive; hNpr1 antagonist: -8%; HEK293 tox: inactive

What do the screens show for `O=C(NCc1ccc(F)cc1)c1cc(-c2ccc(Cl)cc2Cl)c2nncn2n1`?
GPT2 inhibitor: inactive; 3T3 cytotox: 45µM*; HEK293 tox: 89µM*

Results for CCCN(CC1CCOC1)C(=O)Cc1cccc(Cl)c1 (centres undefined) ?
GPT2 inhibitor: inactive; Luciferase inh: inactive; 3T3 cytotox: -11%; hNpr1 antagonist: -3%; HEK293 tox: -20%

How did O=C(Cc1cccc(Cl)c1)NC1CCN(Cc2cccc(-c3ccc(F)c(F)c3)c2)CC1 do in these assays?
GPT2 inhibitor: inactive; 3T3 cytotox: 16µM*; HEK293 tox: 20µM*

What do the screens show for `CN(Cc1cccc(N2CCN(S(=O)(=O)c3ccccc3C(F)(F)F)CC2)c1F)S(C)(=O)=O`?
3T3 cytotox: inconclusive; HEK293 tox: 35µM*

How did Cc1ccc(C2NC(=O)N(CC(=O)Nc3ccc(Br)cc3F)C3=C2C(=O)OC3)cc1 (centres undefined) do in these assays?
GPT2 inhibitor: -19%; Luciferase inh: inactive; 3T3 cytotox: inconclusive; hNpr1 antagonist: -22%; HEK293 tox: 35µM*

Results for Cc1cc(Cl)ccc1C(=O)N1Cc2cnn(Cc3ccc(F)cc3)c2C1 ?
GPT2 inhibitor: 0%; Luciferase inh: inactive; 3T3 cytotox: inconclusive; hNpr1 antagonist: inconclusive; HEK293 tox: 45µM*

Results for CC(=O)c1cccc(NC(=O)CN2C(=O)NC(c3ccc(C)cc3)C3=C2COC3=O)c1 (centres undefined) ?
GPT2 inhibitor: inactive; Luciferase inh: inactive; 3T3 cytotox: -24%; hNpr1 antagonist: 0%; HEK293 tox: inconclusive

How did Cc1csc(NC(=O)c2ccc3c(c2)OCCN(CCC(F)(F)F)C3)n1 do in these assays?
GPT2 inhibitor: -23%[88.5 µM]; Luciferase inh: inconclusive; 3T3 cytotox: inconclusive; hNpr1 antagonist: -9%[70.6 µM]; HEK293 tox: 79µM*

What do the screens show for `Oc1ccc(NCCN2CCCC2)cc1`?
GPT2 inhibitor: inactive; 3T3 cytotox: 45µM*; HEK293 tox: inconclusive

How did COc1cccc(Nc2cc(CN3CCC(C)(NC(C)=O)CC3)cc(OC)c2)c1 do in these assays?
GPT2 inhibitor: -10%[88.5 µM]; Luciferase inh: inactive; 3T3 cytotox: 100µM*; hNpr1 antagonist: -1%[70.6 µM]; HEK293 tox: 112µM*

What do the screens show for `O=C1Cc2c(-c3ccccc3Cl)n[nH]c2CN1CC1CCOCC1`?
GPT2 inhibitor: -2%[88.5 µM]; Luciferase inh: inactive; 3T3 cytotox: 89µM*; hNpr1 antagonist: 0%[70.6 µM]; HEK293 tox: -9%[172 µM]

What do the screens show for `Cc1cc(-c2cc3c(cn2)N(C)CCN(C)C3)ccn1`?
GPT2 inhibitor: 1%[88.5 µM]; Luciferase inh: inactive; 3T3 cytotox: inconclusive; hNpr1 antagonist: 1%[70.6 µM]; HEK293 tox: inconclusive

What do the screens show for `Cc1cccc(C(=O)Nc2cccc(-c3ccc(N4CCN(C)CC4)nn3)c2)c1`?
GPT2 inhibitor: inconclusive; Luciferase inh: 32µM*; 3T3 cytotox: 40µM*; hNpr1 antagonist: -15%; HEK293 tox: inconclusive

How did O=S1(=O)c2cccnc2OC(COc2ccccc2)CN1Cc1cccs1 (centres undefined) do in these assays?
GPT2 inhibitor: inactive; 3T3 cytotox: 28µM*; HEK293 tox: inconclusive

Results for COc1ccc(CNC(=O)C[C@@H]2CCNC[C@@H]2Cc2cc(-c3ccccc3)on2)cc1OC ?
GPT2 inhibitor: -4%; Luciferase inh: inactive; 3T3 cytotox: -22%; hNpr1 antagonist: -2%; HEK293 tox: -9%

What do the screens show for `CC(C)N1C(=O)C2(CCCCC2)C1C(=O)NCCCN1CCCCC1` (centres undefined)?
GPT2 inhibitor: 1%; Luciferase inh: inactive; 3T3 cytotox: inactive; hNpr1 antagonist: 2%; HEK293 tox: 1%

Results for COc1ccccc1-c1cccc(CN2CCC(NC(C)=O)CC2)c1 ?
GPT2 inhibitor: inactive; 3T3 cytotox: inconclusive; HEK293 tox: -26%

Results for O=C(c1cnc2c(c1)N(C(=O)CCc1ccccc1)CCC2)N1CCC(c2ccccc2)CC1 ?
GPT2 inhibitor: -5%; Luciferase inh: inactive; 3T3 cytotox: inconclusive; hNpr1 antagonist: 5%; HEK293 tox: 79µM*

How did CCCCc1ccc(NC(=O)CN2C(=O)NC(c3ccc(Cl)cc3)C3=C2COC3=O)cc1 (centres undefined) do in these assays?
GPT2 inhibitor: inactive; Luciferase inh: inactive; 3T3 cytotox: 20µM*; hNpr1 antagonist: -21%; HEK293 tox: 20µM*

Results for COc1ccc(-c2ccccc2NC(=O)C2CCCN(Cc3ccc(O)c(OC)c3)C2)cc1 (centres undefined) ?
GPT2 inhibitor: inactive; Luciferase inh: inactive; 3T3 cytotox: inconclusive; hNpr1 antagonist: -1%; HEK293 tox: inconclusive

Results for CN(C)CCOCC1(C)COc2ccc(C(=O)Nc3cccc(N(C)C)c3)cc2N1 (centres undefined) ?
GPT2 inhibitor: 4%[88.5 µM]; Luciferase inh: inconclusive; 3T3 cytotox: inconclusive; hNpr1 antagonist: 1%[70.6 µM]; HEK293 tox: inconclusive

Results for COc1ccccc1CN1CC(c2noc(-c3ccc(C)cc3C)n2)CC1=O (centres undefined) ?
GPT2 inhibitor: inactive; Luciferase inh: inactive; 3T3 cytotox: inconclusive; hNpr1 antagonist: -16%; HEK293 tox: 40µM*

How did COc1ccc(CNC(=O)c2nnn3c2CN(Cc2cccc(Cl)c2)C(=O)CC3)cc1OC do in these assays?
GPT2 inhibitor: 0%; Luciferase inh: inactive; 3T3 cytotox: inconclusive; hNpr1 antagonist: -10%; HEK293 tox: -26%

Results for Cc1cc(=O)n(CC(=O)Nc2ccccc2C)c(N2CCC(C)CC2)n1 ?
GPT2 inhibitor: inactive; Luciferase inh: inactive; 3T3 cytotox: inconclusive; hNpr1 antagonist: 0%; HEK293 tox: inconclusive
